Publication PMC4336329 (PLoS ONE, 2015)
About 14,000 (4.5%) of roughly 310,000 compounds showed an effect of 50% or more. Effects have a minus sign here. The sample holds strong results, similar compounds and a random draw of the others, so the mix is not that of the screen.

What follows are compounds tested against human ether-à-go-go-related gene (hERG) potassium channel (human, UniProt Q12809) (assay: primary screen, population patch clamp on CHO cells stably expressing hERG; higher = less effect of the substance).
Sequence of human ether-à-go-go-related gene (hERG) potassium channel (Q12809 whole entry, looked up): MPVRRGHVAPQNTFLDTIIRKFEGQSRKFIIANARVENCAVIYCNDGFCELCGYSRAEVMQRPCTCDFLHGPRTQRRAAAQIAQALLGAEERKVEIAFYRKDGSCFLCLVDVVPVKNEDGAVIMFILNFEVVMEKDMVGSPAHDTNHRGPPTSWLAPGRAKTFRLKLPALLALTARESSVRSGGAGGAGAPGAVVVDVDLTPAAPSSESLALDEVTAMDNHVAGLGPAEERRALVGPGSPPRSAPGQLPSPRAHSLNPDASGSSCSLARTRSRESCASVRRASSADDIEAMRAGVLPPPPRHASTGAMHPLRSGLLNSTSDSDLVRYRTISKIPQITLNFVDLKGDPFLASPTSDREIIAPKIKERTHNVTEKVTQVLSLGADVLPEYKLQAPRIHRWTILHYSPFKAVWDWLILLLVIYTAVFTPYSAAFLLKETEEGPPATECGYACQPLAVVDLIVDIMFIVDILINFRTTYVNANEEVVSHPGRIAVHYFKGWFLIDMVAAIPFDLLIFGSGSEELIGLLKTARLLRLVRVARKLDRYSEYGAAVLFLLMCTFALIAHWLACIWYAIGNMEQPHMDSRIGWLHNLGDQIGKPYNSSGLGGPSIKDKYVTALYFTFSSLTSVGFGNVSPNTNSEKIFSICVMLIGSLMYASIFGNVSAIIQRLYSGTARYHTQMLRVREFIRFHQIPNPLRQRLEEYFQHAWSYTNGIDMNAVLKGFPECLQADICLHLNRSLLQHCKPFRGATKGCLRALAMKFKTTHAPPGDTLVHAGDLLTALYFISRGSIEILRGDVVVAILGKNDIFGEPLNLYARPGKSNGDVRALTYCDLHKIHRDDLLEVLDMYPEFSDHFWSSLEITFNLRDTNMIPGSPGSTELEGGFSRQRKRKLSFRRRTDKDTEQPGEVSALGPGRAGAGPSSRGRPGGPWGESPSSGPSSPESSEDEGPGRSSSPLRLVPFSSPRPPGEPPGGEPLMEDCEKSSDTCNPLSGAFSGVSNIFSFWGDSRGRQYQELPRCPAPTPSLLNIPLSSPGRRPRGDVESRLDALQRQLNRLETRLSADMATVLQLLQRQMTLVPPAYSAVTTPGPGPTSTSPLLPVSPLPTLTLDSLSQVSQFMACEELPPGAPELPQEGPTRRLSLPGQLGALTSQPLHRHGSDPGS
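Also: peak tail current of the secondary pulse compared with the same well before compound.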

Structure (SMILES) | hERG current change (%, negative = inhibition) at 10uM [%]
COC(=O)C1=C(N)Oc2cc(C)n(CCCn3ccnc3)c(=O)c2C1c1ccc(Cl)cc1 (stereo not drawn) | -59.8
O=C(O)CCCCCn1c(SCC(=O)c2ccc(O)c(O)c2)nc2ccsc2c1=O | 32.2
Cc1ccc(C)c(CN2CCC(n3nccc3NC(=O)C3CCCC3)CC2)c1 | -69.9
Cn1cccc1Cc1nnc(SCC(=O)NC2CCCC2)n1-c1ccc(F)cc1 | -19
CCCCc1cc(=O)oc2cc(C)cc(OCC(=O)NCc3ccccn3)c12 | -56.4
Cc1cc(C)c(N=C2SCC(=O)N2Cc2ccco2)c(C)c1 | -14
Cc1ccc(SCC(=O)NCCc2ccc(F)cc2)cc1 | -0.26
Cc1cc(OCCOCCN(C)CCO)cc(C)c1Cl | -40.9
O=C(CCCN1C(=O)c2ccccc2C1=O)N1CCc2ccccc2C1 | -27.2
CCN(CC(=O)Nc1ccc2c(c1)OCCO2)C(=O)CC(NC(C)=O)c1ccccc1 (stereo not drawn) | 18.7
CCOC(=O)N1CCC(N2CCN(c3ccccc3)CC2)CC1.Cl | -21.4
CCOP(=S)(OCC)Oc1cc(C)oc(=O)c1Cl | 19.6
CNc1ccccc1C(=O)OCC(=O)N(CCOC)c1c(N)n(CC(C)C)c(=O)[nH]c1=O | 9.81
Cc1cc(C(=O)N/N=C/C=C/c2ccc(Br)cc2)n[nH]1 | 9.77
Clc1ncnc2scc(-c3ccc(Br)cc3)c12 | 7.97
O=C(Nc1cccc2ncccc12)c1ccccc1Cl | 18.6
O=C(O)C(=O)O.O=C(c1ccccc1)c1ccc(OCCCN2CCCC2)cc1 | -70.6
Cc1cccc(CCNC(=O)C2CCCN(c3ncnc4c3nc3n4CCCCC3)C2)c1 (stereo not drawn) | -59.8
C=CCn1cc(C(=O)c2cc(Br)ccc2O)cc(C#N)c1=O | -17.5
Cn1c(=O)[nH]c(=O)c2c1nc(Br)n2CCCSc1nc2ccccc2o1 | -66.8
O=C(COC(=O)/C=C/c1cccc(C(F)(F)F)c1)NCCN1C(=O)CSC1=O | -28.1
Cc1cccc2sc(NC(=O)c3ccc(OCC4CCCO4)cc3)nc12 (stereo not drawn) | 9.85

Structure (SMILES) | hERG current change (%, negative = inhibition) at 10uM [%]
C=CCOC(=O)C1=C[C@H](c2cn(C(C)=O)c3ccccc23)C[C@H](OCCCCO)O1 | -38.7
O=C(CNC(=O)c1ccc(Br)o1)NCc1ccccc1Cl | 1.15
Cc1onc(-c2c(Cl)cccc2Cl)c1C(=O)NC(=S)N1CCOCC1 | 6
O=C(NCc1ccccn1)C(=O)NCC1OCCN1S(=O)(=O)c1ccc(F)cc1 (stereo not drawn) | 11.7
COc1ccc(C(=O)NC(=S)Nc2ccc(N3CCN(C(C)=O)CC3)cc2)cc1[N+](=O)[O-] | -2.14
COC(=O)N/N=C/c1ccc(-c2cccc(Cl)c2)o1 | -3.5
O=C(Nc1ccc2c(c1)OCCO2)C1CCN(C(=O)c2ccc(Cl)cc2)CC1 | -12.5
O=C(O)CC1S/C(=N\N=C2CCCCCC2)N(c2ccccc2)C1=O (stereo not drawn) | 9.08
CC(CCN1CCC(n2nccc2NC(=O)c2ccccc2Cl)CC1)c1ccccc1 (stereo not drawn) | -82.7
CN1CCN(c2ccc([N+](=O)[O-])c3cccnc23)CC1 | -41.5
Cc1cc(Br)cc(C)c1NC(=O)c1ccc(C#N)cc1F | -21.2
COc1cccc(-n2nc(C(=O)O)c3ccccc3c2=O)c1 | 6.72
O=C(C1CCOCC1)N1CCCC(N2CCN(c3cccc(C(F)(F)F)c3)CC2)C1 (stereo not drawn) | -12.9
CCCCCCn1c(SCC(=O)OC)nc2c1c(=O)[nH]c(=O)n2C | -70.1
CN1CCN(C(=O)c2cnn(-c3ccccc3)c2NC(=O)c2ccc([N+](=O)[O-])cc2)CC1 | -51.6
O=C(Nc1ccc(Nc2ccccc2)cc1)c1cc([N+](=O)[O-])ccc1Cl | 11.2
O=C(O)CNC1=NCCCCC1 | 0.366
CC(CCN1CCN(CCO)CC1)c1ccccc1 (stereo not drawn) | 9.32
Br.CCCCn1c(=N)n(CC(=O)c2ccc(OC)cc2)c2ccccc21 | -73.6
CN(C)c1nnnn1-c1ccc(OC(F)(F)F)cc1 | -9.73
O=C(CCC(=O)N1CCN(S(=O)(=O)c2ccc(Cl)cc2)CC1)NC1CCCc2ccccc21 (stereo not drawn) | -52.6
Cc1ccc(NC(=O)CSc2nnc(-c3cccnc3)n2CCN2CCCCC2)cc1 | -69

Structure (SMILES) | hERG current change (%, negative = inhibition) at 10uM [%]
O=C(Nc1cccc(Br)c1)/C(=C\c1cccnc1)NC(=O)c1ccco1 | -56.6
CCN(CC(=O)Nc1ccccc1C(F)(F)F)C(=O)CCc1nc2ccccc2c(=O)[nH]1 | 12.5
O=c1c2c(ncn2C2CCCC2)n(Cc2ccccc2)c(=O)n1CCOc1ccccc1 | -8.64
CC(=O)OCN(C#N)c1nc(N(C)C)nc(N(C)C)n1 | 5.8
CCOC(=O)Cn1c(=O)c2c(nc(N3CCCCC3)n2Cc2ccccc2)n(C)c1=O | -40.4
CC1(C)Cc2c(cnn2-c2cccc(F)c2)C(NC(=O)CCc2cnccn2)C1 (stereo not drawn) | -28.4
O=C(Nc1ccc2c(c1)OCO2)C(=O)c1c[nH]c2ccccc12 | 22.3
CC1CN(CC(=O)NN=C(c2ccccc2)c2ccccc2)CC(C)O1 (stereo not drawn) | 12.8
Cc1cccc(C)c1NC(=O)C1CCCN1S(=O)(=O)c1ccc(-c2ccc(=O)[nH]n2)s1 (stereo not drawn) | -68.2
O=C(N/N=C\c1ccc(COc2ccc([N+](=O)[O-])cc2)o1)c1cccc(Cl)c1 | 4.17
O=C(CCC(=O)N(CC(=O)NC1CCCC1)Cc1ccccc1Cl)Nc1nccs1 | -16.1
CC(Sc1nncn1-c1ccccc1)C(=O)Nc1cccc([N+](=O)[O-])c1 (stereo not drawn) | -17.2
O=C(NCC(c1cccs1)N1CCOCC1)c1cc(S(=O)(=O)N2CCOCC2)c(Cl)cc1Cl (stereo not drawn) | -9.54
Cc1ccc(S(=O)(=O)c2cc3c(=O)n4cccc(C)c4nc3n(CC3CCCO3)c2=N)cc1C (stereo not drawn) | 2.35
COc1ccc(CN(Cc2ccccn2)S(=O)(=O)c2ccc(-n3cnnn3)c(OC)c2)cc1 | -47.2
Cc1cccc(C)c1NC(=O)C(c1cccs1)N(Cc1ccco1)C(=O)Cn1nnc2ccccc21 (stereo not drawn) | 14.4
Cc1cccc(NC(=O)COc2coc(CN3CCN(c4ccccc4)CC3)cc2=O)c1C | -28.6
CCN(CC)c1ccc(C(=O)OCC(=O)Nc2cccc(S(=O)(=O)NC3=NCCCCC3)c2)cc1 | 7.02
CS(=O)(=O)NCC(c1cccnc1)N1CCN(c2ccccc2F)CC1 (stereo not drawn) | -9.77
COc1cc(/C=N/NC(=O)CCN2CCN(c3ccccc3)CC2)cc(OC)c1OC | -22.2
Cc1ccc2c(c1)N(C(=O)CCC(=O)NCc1ccccn1)CC(C)O2 (stereo not drawn) | -7.23
COc1ccc(C(=O)C2CCN(CC(=O)NCc3ccccc3)CC2)cc1 | -46.3
